This passage reports activation and Potency results from PubChem BioAssay (NCATS).

Several values for one entry are separate records, joined by “and”; a condition that tells them apart may be missing. Equal entries are not always repeated. Records with an inconclusive call do not appear. Values without a mark were called inactive. Activity calls are given as the source filed them. Calls come from the whole dose curve; as a rule, active = well fitted curve in the direction sought with a large enough effect; inconclusive = small, poorly fitted or top-dose-only effect, or another doubt; inactive = no such curve, though single readings can be large; an effect the other way counts as inactive or inconclusive.

For test [1], the target named is Cellular tumor antigen p53 (Homo sapiens) (UniProt P04637). Put plainly: Primary qHTS for small molecule compounds that upregulate eGFP-tagged delta133p53alpha (in N-terminal) cells. (AID 2060322).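 For activation: cells pre-induced with doxycycline then dosed without doxycycline; series mostly up to about 56 µM; 0% = DMSO vehicle and 100% = reference activator.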 Note: nearly all actives have a fitted effect of over 75% in size. The settings on record: NCI-H358 eGFP-delta133p53alpha fluorescence, 24 h; activation: stronger effect = higher value. The method, boiled down: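 NCI-H358 cells pre-induced 24 h with 10 ng/ml doxycycline for eGFP-delta133p53alpha, plated dox-free and exposed 24 h at 37C to titrated compounds. Fixed, Hoechst-stained; gated GFP peak intensity by laser scanning cytometry, normalized to DMSO (0%) and 57.5 uM 5-azacytidine (100%).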
A general note: qHTS replaces the single test concentration by a dilution series.

Test [2] can be described thus: BET inhibitor-based combinations targeting novel dependencies in MECOM-rearranged (r) AML: OCI-AML3 cell line (AID 2202232). Note: nearly all actives have a fitted effect of over 35% in size. The settings on record: Potency: OCI-AML3 viability. The method, boiled down: (§1)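 Readout: CellTiter-Glo luminescence. Exposure: 48 h, 11 concentrations, 500 cells/well. Metric: AUC and within-line Z-AUC after DMSO/empty-well normalization.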
Test [3] in a line: BET inhibitor-based combinations targeting novel dependencies in MECOM-rearranged (r) AML: AML-191 cell line (AID 2202236; note: nearly all actives have a fitted effect of over 35% in size). The method, boiled down: as §1
A short description of test [4]: BET inhibitor-based combinations targeting novel dependencies in MECOM-rearranged (r) AML: MV-4-11 cell line (AID 2202233). Note: nearly all actives have a fitted effect of over 45% in size. The method, boiled down: (§2)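 Seeding density was 500 cells/well, and drug exposure lasted 48 hr under standard culture conditions. Read-out used CellTiter-Glo reagent with a 15 min room-temperature incubation before luminescence measurement; AUC and Z-AUC summarize the normalized responses.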

Test [5] in a line: BET inhibitor-based combinations targeting novel dependencies in MECOM-rearranged (r) AML: HNT-34 cell line (AID 2202234). Note: nearly all actives have a fitted effect of over 35% in size. An outline of the steps: as §2
Test [6] in a line: BET inhibitor-based combinations targeting novel dependencies in MECOM-rearranged (r) AML: UCSD-AML1 cell line (AID 2202235). Note: nearly all actives have a fitted effect of over 40% in size. An outline of the steps:
as §2

A short description of test [7]: BET inhibitor-based combinations targeting novel dependencies in MECOM-rearranged (r) AML: AML-194 cell line (AID 2202237; note: nearly all actives have a fitted effect of over 40% in size). An outline of the steps:
as §1
Potency is the fitted concentration of half-maximal effect.

Cellular tumor antigen p53 (Homo sapiens), sequence (P04637 whole entry, looked up): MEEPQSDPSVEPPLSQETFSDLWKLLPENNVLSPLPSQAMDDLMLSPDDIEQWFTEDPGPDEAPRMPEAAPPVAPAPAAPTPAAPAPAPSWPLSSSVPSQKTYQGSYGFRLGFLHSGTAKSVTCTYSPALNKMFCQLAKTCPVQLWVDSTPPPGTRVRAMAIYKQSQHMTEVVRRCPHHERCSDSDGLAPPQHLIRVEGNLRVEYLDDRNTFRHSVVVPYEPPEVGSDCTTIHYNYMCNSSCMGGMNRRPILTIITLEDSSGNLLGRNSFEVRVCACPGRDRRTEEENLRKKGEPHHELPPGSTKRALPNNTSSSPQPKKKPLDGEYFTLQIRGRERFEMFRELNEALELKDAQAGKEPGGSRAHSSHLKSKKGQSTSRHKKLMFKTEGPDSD

Regarding `O=c1cc(-c2ccccc2)oc2cc(O)c(O)c(O)c12`, in test [1], the activation is -1.25%. Also, the Potency is 7.42 µM (active) in test [2] and 18.6 µM (active) in test [3].

Take `C=C1C(=O)OC(CCCCCCCC)C1C(=O)O` (stereo not given): the activation in test [1] was -0.0763%. For the same molecule, the Potency entry in test [4], in test [5], in test [6], in test [3] and in test [7] was “inactive” each time.

`O=C(Nc1ccccc1Br)N[C@@H]1CCN(c2ccc(C(F)(F)F)cn2)C1`: the activation in test [1] was 10.1%. Moreover, the Potency result in test [4], in test [5], in test [6], in test [3] and in test [7] was “inactive” throughout.

As for `CCOC(=O)[C@@H](N)CCC(=O)N[C@@H](CSCc1ccccc1)C(=O)N[C@@H](C(=O)OCC)c1ccccc1`, the activation in test [1] was -1.42%. Further, the Potency in test [4] is 18.6 µM (active); in test [5] it was 26.3 µM (active); in test [3], 16.6 µM (active).

Turning to `O=C1CSC(=O)N1C(CCc1ccncc1)COc1ccc(-c2cccc([N+](=O)[O-])c2)cc1` (stereo not given), in test [1], the activation was -7.57%. Further, the Potency in test [4] is 16.6 µM (active). The Potency entry in test [6] was “inactive”.

With `CCN(CC)CCCCNc1nc2cc(Cl)c(Cl)cc2nc1-c1ccc(-c2cccs2)s1`, the Potency in test [1] is 6.85 µM (active); in test [2], 20.9 µM (active); in test [3], 26.3 µM (active).

As for `CCc1nc(N)nc(N)c1-c1ccc(Cl)cc1`, in test [1], the activation is -15.9% and -12.3%. In test [4], the Potency was 14.8 µM (active). In addition, the Potency result in test [5] and in test [6] was “inactive” each time.

As to `O=C(O)Cc1cccc(OCCCN(Cc2cccc(C(F)(F)F)c2Cl)CC(c2ccccc2)c2ccccc2)c1`, the activation in test [1] was 4.75%. In addition, in test [4], the Potency is 20.9 µM (active).

As to `CC[C@@]1([C@@H]2O[C@@H]([C@H]3O[C@@](O)(CO)[C@H](C)C[C@H]3C)C[C@H]2C)CC[C@H]([C@]2(C)CC[C@]3(C[C@H](O)[C@@H](C)[C@@H]([C@@H](C)[C@@H](OC)[C@H](C)C(=O)O)O3)O2)O1`, the activation in test [1] was 7.91%. In addition, the Potency in test [4] was 0.574 µM (active); in test [5], 0.0811 µM (active); in test [6], 0.288 µM (active).

Regarding `C[C@@H]1C[C@H]2[C@@H]3CCC4=CC(=O)C=C[C@]4(C)[C@@]3(Cl)[C@@H](O)C[C@]2(C)[C@@]1(OC(=O)c1ccco1)C(=O)CCl`, the activation in test [1] is 19.9%. In test [4], the Potency is 23.5 µM (active).

For `C=Cc1c(C)c2cc3nc(cc4[nH]c(cc5nc(cc1[nH]2)C(C)=C5CCC(=O)O)c(CCC(=O)OC)c4C)[C@@]1(C)C3=CC=C(C(=O)OC)[C@H]1C(=O)OC`, in test [1], the activation was 9.63%. Besides, the Potency in test [4] was 26.3 µM (active); in test [5], 18.6 µM (active). Moreover, the Potency result in test [6] and in test [3] was “inactive” in each case.

As for `COc1cc2ncnc(Nc3cccc(Br)c3)c2cc1OC`, in test [1], the activation is 29.9%. In addition, the Potency in test [4] was 9.34 µM (active); in test [5], 9.34 µM (active); in test [6] it was 20.9 µM (active); in test [3], 20.9 µM (active).

For the molecule `CCn1c(-c2nonc2N)nc2cnc(Oc3cccc(NC(=O)c4ccc(OCCN5CCOCC5)cc4)c3)cc21`, the activation in test [1] was -20.5%. The Potency in test [4] was 0.332 µM (active).

Take `CC(C)(C)c1cnc(CSc2cnc(NC(=O)C3CCNCC3)s2)o1`: the Potency in test [1] was 0.968 µM (active); in test [2] it was 0.372 µM (active); in test [5], 0.235 µM (active); in test [7] it was 0.742 µM (active).

As for `CNC(=O)c1cc(COc2nnc(Nc3ccc(Cl)cc3)c3ccoc23)ccn1`, the activation in test [1] is -2.64%. Moreover, the Potency result in test [2], in test [3] and in test [7] was “inactive” in each case.

Take `COc1cc2c(cc1Cc1cccc(Cl)c1F)c(=O)c(C(=O)O)cn2[C@H](CO)C(C)C`: the activation in test [1] is -15%. Moreover, the Potency was 16.6 µM (active) in test [2], 3.72 µM (active) in test [5], 9.34 µM (active) in test [3] and 8.33 µM (active) in test [7].

Take `COc1ccc(Nc2cc(-c3cnc(N)nc3)nc(N3CCOCC3)n2)cn1`: the activation in test [1] is 24.5%. In test [4], the Potency is 5.25 µM (active).

Consider `COc1cc2ncnc(Nc3cc(Br)c(O)c(Br)c3)c2cc1OC`, for which, in test [1], the activation was 26.5%. Further, the Potency is 7.42 µM (active) in test [4] and 18.6 µM (active) in test [5].

For the molecule `COc1cc2ncn(-c3cc(OCc4ccccc4S(C)(=O)=O)c(C#N)s3)c2cc1OC`, the activation in test [1] is -10.5%. The Potency result in test [4], in test [5], in test [3] and in test [7] was “inactive” each time.

Take `COc1ccc(-c2cc(=O)c3c(O)cc(O)cc3o2)cc1O`: in test [1], the activation was 29.3%. The Potency in test [4] is 5.25 µM (active).

`CC(=O)NC(CS)C(=O)O` (stereo not given): the activation in test [1] is 60.6%. Moreover, the Potency result in test [4], in test [5], in test [3] and in test [7] was “inactive” in each case.

Turning to `Cc1ccc(-n2nc(C(C)(C)C)cc2NC(=O)Nc2ccc(OCCN3CCOCC3)c3ccccc23)cc1`, the activation in test [1] was 23.4%. The Potency in test [2] and in test [3] was 18.6 µM (active) in each case. In addition, the Potency result in test [6] and in test [7] was “inactive” throughout.

Turning to `CCc1c2c(nc3ccc(OC(=O)N4CCC(N5CCCCC5)CC4)cc13)-c1cc3c(c(=O)n1C2)COC(=O)[C@]3(O)CC`, the activation in test [1] was 14.2%. The Potency in test [4] is 0.166 µM (active); in test [5], 0.105 µM (active); in test [6], 0.209 µM (active); in test [3], 0.235 µM (active); in test [7] it was 0.332 µM (active).
